# Rab9 promoter act: activators of Rab9 promoter | Huh7 Rab9 promoter-luciferase reporter, luminescence, 24 h | Potency, µM (doses to about 9.22 µM), inactives show at the highest dose activation, negative = inhibition, actives largely listed as activators | actives 2.8% (n = 320,000) | AID 485297; note: % of control where 0% means no effect; nearly all actives have a fitted effect of over 60% in size
#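 Luminescence from Amplite-detected luciferase (10 minutes, ambient) reports Rab9 promoter activation. Before that, stable Rab9-luciferase Huh7 cells (1500/well, reduced-serum OP-MEM I plus 10% FBS) were exposed to compound for 24 hours at 37C.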
# SMN2 splice enh: increases expression of the SMN2 splice variant. Potency, µM (highest dose often 46.1 µM), for the others: at the highest dose activity change, positive = activation, usual class: activators. HEK293 SMN2-luciferase splicing reporter, luminescence, 30-36 h. AID 1458. actives 2.8% (n = 210,000); note: % of control where 0% means no effect; nearly all actives have a fitted effect of over 55% in size
#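 HEK293 cells carry an SMN2 minigene-luciferase reporter in which exon 7 inclusion puts luciferase in frame. Cells were seeded at 2000 cells/well, attached for 10-12 hours, then exposed to compounds for 30-36 hours at 37C before ONE-Glo luminescence.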
# NPC1 promoter act: activators of NPC1 promoter. Huh7 NPC1 promoter luciferase reporter, 24 h. Potency, µM (series often up to 9.22 µM), for inactives: at the top dose activation, hits mostly activators. actives 2.4% (n = 320,000). AID 485313; note: % of control where 0% means no effect; nearly all actives have a fitted effect of over 60% in size
#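 Luminescence from an NPC1 promoter-driven luciferase reporter in stably transfected Huh7 cells was measured after 24 h compound treatment at 37 °C, followed by 10 min ambient incubation with luciferase detection reagent.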
# ELG1 genotoxic: genotoxicity induction in ELG1-luciferase HEK293T cells; HEK293T ELG1-luciferase reporter, luminescence, 16 h; AID 504466; Potency, µM (series often up to 46 µM), for the others: at the top dose activity change, positive = activation, hits mostly activators; actives 1.3% (n = 330,000); note: % of control where 0% means no effect; nearly all actives have a fitted effect of over 60% in size
#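 HEK293T cells expressing luciferase-tagged ELG1 were exposed to compound or DMSO vehicle for 16 hr at 37 °C and 5% CO2. Luciferase activity was then measured with ONE-Glo after 30 min at room temperature.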
# KinaseGlo FLuc: Kinase-Glo luciferase inhibition (counter-screen). Potency, µM (titrated, usually from 38.3 µM), without a hit: at the top dose activity change, negative = inhibition, hits mostly inhibitors. actives 0.28% (n = 200,000). Q27757. Kinase-Glo luciferase, ATP luminescence, 8 min; note: % is set by controls: 0 for no effect and ±100 for the full control effect; nearly all actives have a fitted effect of over 60% in size
#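 Substrate mix (final 50 mM imidazole pH 7.2, 50 mM KCl, 7 mM MgCl2, 10 uM ATP, 0.01% Tween 20, 0.05% BSA) plus pin-tool compound, then Kinase-Glo detection mix; 8 min ambient, luminescence read.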
# FLuc counter: inhibits or activates purified firefly luciferase, miR-21 counter-screen; P08659; Potency, µM (top dose mostly 57.5 µM), for inactives: at the highest dose activity change, negative = inhibition, hits mostly inhibitors; actives 6.9% (n = 360,000); purified FLuc, Km substrates, luminescence inhibition;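 note: plate controls were vehicle for no effect and reference inhibitor for full effect; nearly all actives have a fitted effect of over 55% in size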
# Target sequence (P08659 whole entry, looked up): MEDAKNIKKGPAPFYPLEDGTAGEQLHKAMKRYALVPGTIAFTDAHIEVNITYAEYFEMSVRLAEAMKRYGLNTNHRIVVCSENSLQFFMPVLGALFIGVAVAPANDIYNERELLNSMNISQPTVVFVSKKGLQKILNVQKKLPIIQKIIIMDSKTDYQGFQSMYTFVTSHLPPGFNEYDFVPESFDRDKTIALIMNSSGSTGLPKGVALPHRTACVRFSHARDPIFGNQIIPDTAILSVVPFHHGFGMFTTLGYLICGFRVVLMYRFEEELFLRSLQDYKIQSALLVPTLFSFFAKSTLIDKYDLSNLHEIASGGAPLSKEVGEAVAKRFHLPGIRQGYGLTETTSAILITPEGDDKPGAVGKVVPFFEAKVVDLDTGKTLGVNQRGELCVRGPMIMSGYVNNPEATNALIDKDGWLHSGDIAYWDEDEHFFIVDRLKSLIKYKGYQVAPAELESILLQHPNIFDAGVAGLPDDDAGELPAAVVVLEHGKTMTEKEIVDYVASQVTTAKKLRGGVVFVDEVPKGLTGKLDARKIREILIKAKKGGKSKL
#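 Biochemical qHTS of compounds, final roughly 60 µM downward over six points, against 10 nM purified firefly luciferase using Km concentrations of substrates (10 uM D-luciferin, 10 uM ATP) in Tris acetate pH 7.5 buffer; luminescence output.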
# Starred values were filed as active, the others as inactive; ? = inconclusive; . = no result shown; [ ] = dose if it differs, or a comment. Hits are enriched below; roughly 7.3% of the tested compounds scored in any of these assays. Calls come from the whole dose curve; as a rule, active = well fitted curve in the direction sought with a large enough effect; inconclusive = small, poorly fitted or top-dose-only effect, or another doubt; inactive = no such curve, though single readings can be large; an effect the other way counts as inactive or inconclusive. Potency is the fitted concentration of half-maximal effect.
SMILES,Rab9 promoter act,SMN2 splice enh,NPC1 promoter act,ELG1 genotoxic,KinaseGlo FLuc,FLuc counter
CS(=O)(=O)C1=NSC2=NC(=O)/C(=C\c3ccc(OC(=O)c4ccco4)cc3)C(=N)N21,17%,.,8%,-3%,.,24µM*
COc1ccc(CCNC(=O)C2CCN(S(=O)(=O)c3ccc(-n4cnnn4)cc3)CC2)cc1OC,1%,16%,-2%,-1%,3%,1%
O=C(Nc1cccc(-n2cnnn2)c1)c1cnccc1Cl,-2%,.,0%,1%,.,0%
O=C(N/N=C/c1cccc(O)c1)c1ccc(COc2ccc3c(c2)CCC3)o1,?,-27%,?,?,-5%,19µM*
CCOc1cc(/C=C/C(=O)c2ccc3c(c2)OCCO3)ccc1OCC(=O)N(C)C,1%,.,-5%,-8%,.,?
O=C(Nc1ccc2c(c1)OCO2)Nc1ccccc1F,0.5µM*,.,0.45µM*,0.92µM*,.,2.4µM*
Cc1ccc(S(=O)(=O)NCC(C)NS(=O)(=O)c2ccc(C)cc2)cc1 (stereo not drawn),0%,14%,0%,-1%,2%,-1%
Cc1cc(C(=O)COC(=O)c2ccc(NC(=O)CC#N)cc2)c(C)n1-c1ccc(OC(F)F)cc1,.,.,.,-4%,.,.
C[C@H](CO)N1C[C@H](C)[C@@H](CN(C)C(=O)Nc2ccccc2)Oc2ccc(NC(=O)NC3CCCCC3)cc2C1=O,.,.,.,5%,.,.
CCOc1ccc(-n2nnc3c(=O)n(CC(=O)Nc4cc(C)on4)cnc32)cc1,-2%,.,-7%,?,.,4%
Cc1nn(-c2ccccc2)c(C)c1/C=N/NC(=O)c1cc(C2CC2)[nH]n1,3%,?,3%,?,-3%,17µM*
Cc1nn2c(=O)c(NC(=O)c3ccc(F)cc3)cnc2s1,14%,26%,10%,0%,-1%,2%[2.3 µM]
COc1ccc(C(=O)O/N=C2\CCS(=O)(=O)c3sccc32)cc1,-4%,.,-4%,4%,4%,1.9µM*
Cc1cccn2cc(CNc3ccccc3)nc12,?,22µM*,?,21µM*,-3%,?
Cc1cnc(C(=O)Nc2ccc(N3CCCCC3)cc2)cn1,3.2µM*,11µM*,3.5µM*,?,-2%,7.6µM*
Cc1ccc2nc(-c3ccc(NC(=O)CN4C(=O)c5ccccc5C4=O)cc3)sc2c1,4µM*,2.8µM*,?,9.2µM*,-2%,2.7µM*
Cc1ccc(NC2=C(Cl)C(=O)c3ccccc3C2=O)cc1,-33%,.,-34%,?,.,-23%
COc1ccc2cc(C(=O)/C=C/c3cc(OC)c(OC)c(OC)c3)ccc2c1,-4%,.,1%,-5%,.,21µM*
NC(=O)c1ccccc1OCCOc1ccc(Br)cc1,0%,.,-4%,-13%,.,?
COc1cc(/C=C/C(=O)Nc2ccc3[nH]c(=O)[nH]c3c2)cc(OC)c1OC,0%,23%,3%,11%,2%,?
On1c(-c2ccccc2)nc2ccc(Cl)cc21,?,13µM*,?,8%,-4%,17µM*
O=C(O)c1ccc(N/N=C/c2cccc(F)c2)cc1,0.5µM*,1µM*,0.5µM*,?,-16%,2.4µM*
CCOC(=O)CC(=O)CSc1nc2ccc(C)cc2cc1C#N,1%,25µM*,2%,16µM*,-3%,-21%[2.3 µM]
CC(C)(C)NC(=S)NNC(=O)c1ccc2ncccc2c1,0.5µM*,14µM*,?,24%,1%,?
CCC(=O)Nc1c(-c2ccc3ccccc3c2)nc2ccccn12,?,.,17%,11%,.,3.8µM*
O=C(Nc1ccc(Cl)cn1)c1cc2ccccc2o1,1.8µM*,7.9µM*,3.5µM*,0.82µM*,-9%,1.9µM*
O=C1/C(=C/c2ccncc2)CCC/C1=C\c1ccncc1,-32%,-106%,-40%,-23%,1%,0%
CC(=O)N1CCc2c(sc(NC(=O)C3COc4ccccc4O3)c2C(N)=O)C1 (stereo not drawn),11%,.,10%,20%,.,-18%
C/C(=N\Nc1nc(-c2ccccc2)cs1)c1cccs1,2µM*,2.8µM*,3.5µM*,?,-16%,0.85µM*

# Assay outcomes from PubChem.
